Laboratory results from the supplement of paper PMC6555819.

Experiments:
Assay in all cases: PBM binding z-score (relative to random genomic background probes); higher = stronger binding; sequences stand for … in GC…GCGATTGACAGCGTAGAATGAAGG
[1] = test system: FXR:RXRa (NR concentration 270 nM, RXRa partner concentration 90 nM)
Method in brief: (§1)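 Binding buffer was PBS pH 7.4 with 2% milk, 0.02% Triton X-100, 1 mM DTT, 0.2 mg/mL BSA and 0.4 mg/ml salmon testes DNA. In it, ligand-free nuclear receptor dimers were incubated 1 h on custom Agilent 4×180K protein-binding microarrays carrying double-stranded probes. Antibodies against each partner (one per run) detected binding, and z-scores were calculated against random background probes after regression normalization of scanned fluorescence.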

[2] = test system: LXRa:RXRa (NR concentration 270 nM, RXRa partner concentration 90 nM)
Method in brief: as §1

[3] = test system: LXRa homodimer (NR concentration 270 nM)
Method in brief: as §1

[4] = test system: LXRb:RXRa (NR concentration 270 nM, RXRa partner concentration 90 nM)
Method in brief: as §1

[5] = test system: PPARa:RXRa (NR concentration 270 nM, RXRa partner concentration 90 nM)
Method in brief: as §1

[6] = test system: PPARg:RXRa (NR concentration 180 nM, RXRa partner concentration 90 nM)
Method in brief: as §1

[7] = test system: PPARg:RXRa 270nM:90nM, anti-RXR (NR concentration 270 nM, RXRa partner concentration 90 nM)
Method in brief: as §1

[8] = test system: PPARg:RXRa 30nM:10nM, anti-RXR (NR concentration 30 nM, RXRa partner concentration 10 nM)
Method in brief: as §1

[9] = test system: PPARg:RXRa 90nM:30nM, anti-RXR (NR concentration 90 nM, RXRa partner concentration 30 nM)
Method in brief: as §1

[10] = test system: PPARg:RXRa DBDmut IVT, anti-RXR (DBD mutation: RXRa K156A/R161A, NR concentration 270 nM, RXRa partner concentration 90 nM)
Method in brief: as §1

[11] = test system: PPARg:RXRa IVT, anti-PPARg (NR concentration 270 nM, RXRa partner concentration 90 nM)
Method in brief: as §1

[12] = test system: PPARg homodimer (NR concentration 180 nM)
Method in brief: as §1

[13] = test system: PXR:RXRa (NR concentration 270 nM, RXRa partner concentration 90 nM)
Method in brief: as §1

[14] = test system: PXR homodimer (NR concentration 270 nM)
Method in brief: as §1

[15] = test system: RARa:RXR (NR concentration 270 nM, RXRa partner concentration 90 nM)
Method in brief: as §1

[16] = test system: RARa homodimer (NR concentration 270 nM)
Method in brief: as §1

[17] = test system: RARb:RXRa (NR concentration 270 nM, RXRa partner concentration 90 nM)
Method in brief: as §1

Row | Sequence | PBM binding z-score [1] | PBM binding z-score [2] | PBM binding z-score [3] | PBM binding z-score [4] | PBM binding z-score [5] | PBM binding z-score [6] | PBM binding z-score [7] | PBM binding z-score [8] | PBM binding z-score [9] | PBM binding z-score [10] | PBM binding z-score [11] | PBM binding z-score [12] | PBM binding z-score [13] | PBM binding z-score [14] | PBM binding z-score [15] | PBM binding z-score [16] | PBM binding z-score [17]
1 | TCGAGTAGGTTACGGGGGCACTCAGGGATGAAGA | 2.26 | 2.67 | 0.365 | 4.7 | 4.43 | 6.44 | 6.05 | 3.54 | 5.14 | 4.71 | 6.2 | 2.56 | 2.71 | 0.594 | 3.05 | -0.263 | 2.65
2 | CTATGGAGGTTAAGGGGGTCATTCAGTTTGAAAG | 6.34 | 5.63 | 4.04 | 6.44 | 6.28 | 6.41 | 6.6 | 3.97 | 5.74 | 4.65 | 6.42 | 4.29 | 6.58 | 12.7 | 6.29 | 2.33 | 4.01
3 | TCGAGCAGGTTACGGGGGCATTCAGGGATGAAGA | 2.74 | 2.64 | 0.7 | 4.88 | 4.14 | 4.31 | 4.37 | 2.24 | 3.46 | 2.41 | 4.12 | 1.23 | 3.03 | 0.942 | 3.16 | 0.368 | 2.53
4 | CTATGTAGGTTAAGGGGGTCATTCTGTTTGAAAG | 4.82 | 4.99 | 2.88 | 6.33 | 5.95 | 8.35 | 7.68 | 6 | 7.63 | 6.99 | 7.55 | 3.03 | 5.44 | 3.94 | 5.46 | 1.35 | 3.47
5 | CTATGTAGGTTAAGGGGGGCATTCAGTTTGAAAG | 3.22 | 3.64 | 1.74 | 6.04 | 4.85 | 8.88 | 7.37 | 6.02 | 7.7 | 7.45 | 7 | 3.9 | 4.18 | 8.89 | 2.96 | 3.91 | 3.35
6 | CTATGTAGGTTAAGGTGGTCATTCAGTTTGAAAG | 1.04 | 1.15 | 0.413 | 1.09 | 3.64 | 5.35 | 4.98 | 2.07 | 4.28 | 7.1 | 7 | 1.36 | 0.913 | 0.758 | 0.941 | 0.483 | 1.53
7 | CTATGTAGGTTAAGGGCGTCATTCAGTTTGAAAG | 0.15 | 0.294 | -0.263 | 0.367 | 3.53 | 5.29 | 5.64 | 3.36 | 5.17 | 7.33 | 6.94 | 1.62 | 0.377 | 0.443 | 0.584 | -0.284 | 1.27
8 | CTATATAGGTTAAGGGGGTCATTCAGTTTGAAAG | 6.35 | 5.57 | 2.95 | 6.48 | 6.33 | 8.85 | 8.04 | 6.09 | 8.09 | 7.39 | 7.38 | 4.56 | 6.35 | 12.1 | 6.42 | 1.99 | 3.91
9 | TCGCGTAGGTTACGGGGGCATTCAGGGATGAAGA | 2.62 | 3.1 | 0.819 | 5.1 | 4.31 | 4.62 | 4.92 | 3.28 | 3.93 | 2.78 | 4.58 | 1.25 | 3.16 | 1.49 | 3.42 | 0.315 | 2.72
10 | CCGAGTAGGTTACGAGGGAGCATTCAGTGCGAAT | -0.0908 | 3.55 | -0.145 | 1.05 | 1.52 | 1.15 | 1.55 | 0.0513 | 0.563 | 4.73 | 3.51 | 0.106 | 0.602 | 0.000491 | 0.506 | -0.145 | 0.887
11 | CTATGTAGGTTAAGGGGGACATTCAGTTTGAAAG | 1.22 | 1.63 | 0.816 | 3.58 | 5.12 | 8.82 | 8.59 | 7.64 | 9.61 | 7.33 | 7.62 | 2.11 | 2.48 | 5.75 | 1.65 | 1.11 | 2.1
12 | TCGAGTAGGTTACGGGGCCATTCAGGGATGAAGA | 0.993 | 0.505 | -0.236 | 0.939 | 2.58 | 3.24 | 3.52 | 1.65 | 2.58 | 3.76 | 4.63 | 0.412 | 0.639 | -0.128 | 0.892 | -0.208 | 1.44
13 | CTATGTAGGTTGAGGGGGTCATTCAGTTTGAAAG | 4.59 | 4.82 | 2 | 6.24 | 5.54 | 4.5 | 5.93 | 2.9 | 5.21 | 3.98 | 5.16 | 3.25 | 5.67 | 10.2 | 5.29 | 2.23 | 3.4
14 | CGGAGTAGGTTACGAGGGGGCATTCAGTGCGAAT | 3.18 | 7.21 | 1.72 | 6.48 | 4.04 | 4.95 | 5.18 | 2.85 | 4.32 | 6.26 | 7.82 | 1.69 | 5.02 | 6.07 | 3.15 | 0.639 | 2.54
15 | CTATGTAGGTTAAGGGGGTCTTTCAGTTTGAAAG | 0.885 | 1.5 | 0.399 | 3.78 | 4.64 | 7.24 | 7.16 | 4.5 | 6.8 | 7.13 | 7.07 | 2.14 | 2.15 | 1.64 | 1.84 | 0.701 | 1.89
16 | TCGACTAGGTTACGGGGGCATTCAGGGATGAAGA | 2.94 | 2.96 | 1.01 | 5.58 | 4.29 | 6.51 | 5.97 | 4.68 | 5.76 | 5.37 | 6.51 | 2.41 | 3.59 | 2.11 | 3.47 | 0.467 | 2.91
